# The entries come from a sample that favours hits as a whole.
# RE007 growth inh: less growth of the S. pombe RE007 Vpr strain | S. pombe RE007 Vpr strain, BacTiter-Glo ATP luminescence, 24 h | Potency, µM (highest dose often 92.2 µM), inactives show top-dose activity change, negative = less growth, hits mostly inhibitors | 0.21% of 360,000 active | AID 651644; active = well fitted falling curve with a large enough effect; inconclusive = small, poorly fitted or top-dose-only effect; inactive = no such curve, though single readings can be large or run the other way; note: potency is the fitted concentration of half-maximal effect; % is set by controls: 0 for no effect and ±100 for the full control effect; nearly all actives have a fitted effect of over 50% in size
#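 Fission yeast RE007 carrying one integrated HIV-1 vpr copy, seeded at OD 0.01 in PMG+AL medium with 23 nL pinned compound. Grown 24 h at 30 degrees; viability read by BacTiter-Glo luminescence after 5 min.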
# FBPA Giardia inh: Giardia lamblia aldolase inhibition; purified Giardia FBPA; 0.71% of 290,000 active; AID 2451; Potency, µM (top dose mostly 59.6 µM), inactives show at the highest dose activity, negative = inhibition, hits mostly inhibitors; note: potency is the fitted concentration of half-maximal effect; % is set by controls: 0 for no effect and ±100 for the full control effect; nearly all actives have a fitted effect of over 55% in size
#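 Giardia FBPA (40 nM reagent) was preincubated 10 min at RT with compound (up to 57.5 uM final), then substrate plus GAPDH/TPI/NAD/arsenate coupling system with diaphorase/resazurin was added; resorufin fluorescence (525/598 nm) was read after 20 min.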
# CHX counter: counter-screen for Shiga toxin inhibitors: cycloheximide protein synthesis inhibition | cell reporter, cycloheximide protein synthesis inhibition counterscreen | max response, % | 12% of 300,000 active; in the data active = max response mostly above about 13%, no sharp cut-off; inactive = mostly below about 14%; note: read at 38.3 µM for the half of the compounds with a filed dose; 0% is about no effect
# Shiga toxin inh: blocks Shiga toxin action in Vero cells; Vero cells, Shiga toxin protein synthesis inhibition reporter; inhibition, % at 38.7 µM; 9.2% of 290,000 active; AID 2315; in the data active = inhibition mostly above about 28%, no sharp cut-off; inactive = mostly below about 43%; note: 0% is about no effect
# LmPK inh: inhibitors of Leishmania mexicana pyruvate kinase. purified LmPK, Kinase-Glo ATP luminescence, 1 h. Potency, µM (titrated, usually from 57.5 µM), inactives show at the top dose activity change, negative = inhibition, actives largely listed as inhibitors. 0.37% of 290,000 active. AID 1721; note: potency is the fitted concentration of half-maximal effect; % is set by controls: 0 for no effect and ±100 for the full control effect
# Target sequence (Q27686 whole entry, looked up): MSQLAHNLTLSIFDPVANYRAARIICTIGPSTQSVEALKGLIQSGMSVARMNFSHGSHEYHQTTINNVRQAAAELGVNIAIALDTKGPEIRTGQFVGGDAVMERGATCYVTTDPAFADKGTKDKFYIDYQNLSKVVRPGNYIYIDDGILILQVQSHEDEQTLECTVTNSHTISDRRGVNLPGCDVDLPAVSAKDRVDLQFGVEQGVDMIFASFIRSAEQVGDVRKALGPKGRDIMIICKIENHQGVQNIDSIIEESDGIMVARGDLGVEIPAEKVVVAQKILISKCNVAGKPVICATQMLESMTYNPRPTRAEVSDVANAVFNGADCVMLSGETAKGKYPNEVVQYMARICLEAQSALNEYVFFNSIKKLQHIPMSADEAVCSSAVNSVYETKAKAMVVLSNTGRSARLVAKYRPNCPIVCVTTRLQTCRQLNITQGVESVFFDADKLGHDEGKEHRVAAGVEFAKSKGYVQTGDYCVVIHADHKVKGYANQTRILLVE
#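 0.1 nM LmPK, 0.5 mM PEP, 0.1 mM ADP; 50 mM imidazole pH 7.2, 7 mM MgCl2, 50 mM KCl; 1 h RT. Kinase-Glo luminescence readout, normalized to no-enzyme (full inhibition) and uninhibited wells.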
# Tb PYK inh: inhibitors of Trypanosoma brucei pyruvate kinase; TbPYK enzyme, Kinase-Glo Plus ATP luminescence, 45 min; 0.12% of 410,000 active; Potency, µM (doses to about 76.8 µM), without a hit: at the top dose activity, negative = inhibition, actives largely listed as inhibitors; AID 624173; note: potency is the fitted concentration of half-maximal effect; % is set by controls: 0 for no effect and ±100 for the full control effect; nearly all actives have a fitted effect of over 50% in size
#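 Enzyme and substrate buffer are dispensed first and compound is pin-transferred. ADP at 130 uM final then starts the reaction, which runs 45 min at room temperature. Detection reagent is added for 10 min before luminescence is imaged.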
# Active calls of the source: *; ? = inconclusive; . = no result given; + = active, no number; [ ] = remark or other dose. Unless noted, calls come from the whole dose curve; as a rule, active = well fitted curve in the direction sought with a large enough effect; inconclusive = small, poorly fitted or top-dose-only effect, or another doubt; inactive = no such curve, though single readings can be large; an effect the other way counts as inactive or inconclusive.
SMILES,RE007 growth inh,FBPA Giardia inh,CHX counter,Shiga toxin inh,LmPK inh,Tb PYK inh
CCCCCCCCOC(=O)C1=C(C)Nc2nnnn2C1c1cccs1 (stereo not given),31.6µM*,-18.1%,-4.2,-4.9,0.4%,-24.1%
Cc1ccc2nc(-c3ccc(N)cc3)sc2c1,-3.3%,-9.4%,29.8*,10.9,?,-1.8%
CCSc1nnc2c(n1)OC(c1ccc(C)cc1)N(C(C)=O)c1ccccc1-2 (stereo not given),.,.,.,.,.,1.1%
O=Cc1ccccc1OCCOc1ccc([N+](=O)[O-])cc1,2.7%,0.4%,25.6*,43.1,1.0%,-6.3%
CCOC(=O)c1cc2c(=O)n3ccccc3nc2n(CCOC)c1=NC(=O)c1c(-c2ccccc2Cl)noc1C,.,.,.,.,.,2.9%
CC(C)COc1ncnc2c1sc1nc3c(cc12)COC(C)(C)C3,.,4.1%,14.3,21.5*,-6.4%,.
CCOC(=O)c1ccc(NC(=O)CN2C(=O)CSC2=O)cc1,-1.0%,-0.1%,23.3*,59.3,7.0%,?
COc1ccccc1C1CC(c2cccs2)=NN1C(=O)CCC(=O)O (stereo not given),-15.1%,11.7%,-2.3,-2.2,-0.7%,-2.1%
O=C(Nc1ccc2c(c1)OCO2)c1ccc[n+]([O-])c1,4.7%[3.69 µM],0.6%,8.4,58.5,3.0%,.
O=C(Nc1ccccc1C(=O)N/N=C/c1ccco1)c1ccc(Cl)cc1,?,10.9%,18.7*,75.9*,-16.0%,-12.5%
CCOc1ccc(CC(=O)Nc2c(C(=O)c3ccc(C)cc3)oc3ccccc23)cc1OCC,.,.,.,.,.,2.2%
Cc1ccc(-c2cc(C(=O)N3CCN(c4ncccn4)CC3)c3ccccc3n2)cc1,-2.1%,7.0%,49.1*,52.7,-6.6%,2.2%
Cc1cc(NC(=O)COc2ccccc2)ccc1Cl,-21.0%,2.8%,49.8*,107.1*,-1.8%,-1.2%
S=c1[nH]nc(-c2ccc3ccccc3n2)n1-c1ccc(Cl)cc1,13.4%,7.2%,-0.7,-3.0,-29.0%,-22.4%
N[C@H](Cc1cnc[nH]1)C(=O)O,.,-11.2%,.,.,.,.
CCC(CC)C(=O)Nc1ccc(C(=O)OCc2cc(=O)n3nc(C4CC4)sc3n2)cc1,.,.,.,.,.,1.1%
Nc1c(C(=O)O)cnn1-c1ccc([N+](=O)[O-])cc1,-9.0%,0.7%,-2.8,-17.5,6.0%,-1.9%
Clc1ccc(-c2ccc(CN3CCCCC3)o2)cc1,-1.4%,?,25.3*,38.8*,-1.6%,-4.4%
CC(=O)c1sc(N/N=C2\CC3CC2C(C)C3(C)C)nc1C (stereo not given),6.2%,?,34.2*,48.1*,6.5%,-19.4%
Cn1c(SCC(N)=O)nc2c([nH]c3ccccc32)c1=O,.,.,.,.,.,-5.9%
CCOC(=O)C1CCCN(S(=O)(=O)c2ccc(N3CCCCS3(=O)=O)cc2)C1 (stereo not given),.,.,.,.,.,-4.6%
Nc1ncccc1OCc1ccc(Br)cc1,-0.4%,?,71.5*,77.0*,-16.0%,2.1%
Cc1cccc(C(=O)NCCNC(=O)c2ccco2)c1,8.5%,6.2%,-3.0,-2.9,-3.1%,2.6%
Cc1ccc2c(CC(=O)N(Cc3cccc(Cl)c3)C3CCS(=O)(=O)C3)coc2c1 (stereo not given),.,.,.,.,.,3.2%
CC1(c2ccc3noc(-c4ccccc4)c3c2)OCCO1,5.6%,-3.4%,-1.3,29.9,2.6%,-1.2%
SMILES,RE007 growth inh,FBPA Giardia inh,CHX counter,Shiga toxin inh,LmPK inh,Tb PYK inh
S=c1[nH]nc(CNc2ccc(Cl)cc2)n1Cc1ccccc1,0.1%,4.3%,-3.9,-13.9,?,?
Cc1cccc(NC(=O)c2cn(-c3ccccc3)nc2-c2ccccc2)c1,-15.1%,-0.2%,13.3*,26.8,-2.6%,1.8%
O=C(Nc1ccncc1)c1cn(-c2ccccc2)nc1-c1cccs1,-0.3%,1.1%,44.2*,67.1,7.9%,3.8%
Cc1cccc(NC(=O)c2ccc(F)c(S(=O)(=O)N3CCC4(CC3)OCCO4)c2)c1,3.0%,.,33.8*,27.6,-9.5%,-5.1%
O=C(CCN1CCOCC1)c1ccc(Br)cc1,31.6µM*,-6.3%,-0.8,6.6,-3.0%,-21.7%
CC12CC[C@@](C(=O)O)(C(=O)C1=O)C2(C)C,.,-1.6%,.,.,.,.
Cc1nc2ccccc2n1CCOc1ccccc1,-11.7%,-14.8%,11.8*,21.4,2.5%,0.9%
O=C(Nc1cccnc1)c1ccc(Cl)c(S(=O)(=O)N2CCCCCC2)c1,-1.9%,1.6%,20.8*,54.8,3.5%,0.7%
Cc1nnc2c3ccccc3nc(N3CCN(c4cccc(Cl)c4)CC3)n12,.,.,.,.,.,1.9%[15.4 µM]
O=C(CSc1ccc(Br)cc1)NCC1CCCO1 (stereo not given),-4.2%,2.1%,19.3,47.1,2.3%,-21.5%
COc1cccc(C(=O)CC2c3c(c(Br)c4c(c3OC)OCO4)CCN2C)c1 (stereo not given),.,-7.8%,.,.,.,.
COc1ccc2c(c1)sc1ncc(C(=O)NCc3cccc(Cl)c3)c(=O)n12,.,.,.,.,.,-2.6%
C=CCNc1nc(Nc2ccccc2F)nc(OCC)n1,-13.5%,2.6%,47.2*,123.2*,-2.5%,-1.7%
CCOC(=O)c1cnc2ccccc2c1Nc1ccc2c(c1)OCCO2,4.5%,-20.8%,109.6*,154.4*,5.2%,-0.4%
CCOC(=O)N1CCN(C(=O)CN(c2cc(C)ccc2OC)S(=O)(=O)c2ccc(C)cc2)CC1,.,.,.,.,.,-3.5%
O=C(O)c1cccc(COc2ccccc2Cl)c1,-10.1%,?,13.6*,18.8*,14.1µM*,-17.3%
Cc1cc(C)nc(SCC(=O)N/N=C/c2ccc3c(c2)OCO3)n1,-3.2%,.,39.5*,60.0*,-1.8%,-7.2%
Cc1ccc(C)c(-c2csc(-c3cccnc3)n2)c1,-26.2%,-1.3%,21.2*,.,0.8%,-21.2%
Cc1cccc2c1cnn2C(=O)Nc1cc(F)ccc1F,-9.2%,1.7%,39.6*,59.3*,-5.3%,0.2%
CCn1c(O)c(C=NC2CCCC(C)C2C)sc1=S (stereo not given),-4.0%,-29.8%,50.6*,109.8*,6.2%,-2.8%
Cc1ccc(NC(=O)CCSc2ccccn2)cc1,-22.3%,0.0%,58.8*,+,0.4%,-1.1%
COc1cc(CNCCc2ccccc2)ccc1OCc1ccc(Cl)nc1,-12.2%,1.9%,8.8,34.6,-4.9%,?
S=c1[nH]nc(-c2ccc(Cl)cc2)n1Cc1ccccc1,3.5%,13.0%,0.0,-14.0,12.6µM*,?
O=C(Nc1ccccc1Cl)c1cccc(COc2cc(Cl)ccc2Cl)c1,8.8%,1.8%,41.6*,50.9*,-2.3%,-4.3%
CCc1nnc(NC(=O)CSc2nccn2Cc2ccccc2)s1,.,.,.,.,.,-6.1%

# Screens deposited in PubChem BioAssay by National Center for Advancing Translational Sciences (NCATS).
